# Data reported in PMC7862700, “An all-to-all approach to the identification of sequence-specific readers for epigenetic DNA modifications on cytosine”.
# Experiments:
# Assay in all cases: DAPPL (digital affinity profiling via proximity ligation, sequencing); 10 mM Tris-HCl pH 7.5, 50 mM NaCl, 1 mM DTT, 4% glycerol, room temperature, 30 min; GST-TFs on glutathione beads, 16-mer random dsDNA library, 0.1% formaldehyde crosslink after washing; high values mean tight binding
# FLI1 = target: T1, FLI1 (Homo sapiens, UniProt Q01543 1-452); details: protein: recombinant; tags: N-terminal GST; dsDNA, one strand shown
# T1 sequence: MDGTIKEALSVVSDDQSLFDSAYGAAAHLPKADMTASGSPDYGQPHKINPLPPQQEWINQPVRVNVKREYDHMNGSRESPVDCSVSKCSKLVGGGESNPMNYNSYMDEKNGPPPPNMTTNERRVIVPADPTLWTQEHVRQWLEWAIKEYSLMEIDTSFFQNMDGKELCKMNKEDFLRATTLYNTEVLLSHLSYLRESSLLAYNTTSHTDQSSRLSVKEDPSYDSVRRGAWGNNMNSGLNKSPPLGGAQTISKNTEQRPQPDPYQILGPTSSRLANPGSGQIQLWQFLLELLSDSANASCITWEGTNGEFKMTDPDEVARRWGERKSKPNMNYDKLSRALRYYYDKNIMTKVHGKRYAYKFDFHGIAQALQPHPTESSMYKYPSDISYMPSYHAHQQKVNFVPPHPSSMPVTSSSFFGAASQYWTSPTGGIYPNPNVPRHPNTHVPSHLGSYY
# Method in brief: (§1)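 Each value of binding signal is a hexamer's read frequency for a factor divided by the same hexamer's frequency in the tag-only sample. Barcoded, bead-captured GST fusions of human transcription factors made in yeast were pooled with that sample and incubated with 200 nmole of a random double-stranded 16-mer DNA library in Tris/NaCl/DTT/glycerol buffer at room temperature for 30 min. Washing, 0.1% formaldehyde crosslinking, proximity ligation, PCR and Illumina NextSeq500 sequencing followed.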
# ELK1 = target: T2, ELK1 (Homo sapiens, UniProt P19419 1-428); details: protein: recombinant; tags: N-terminal GST; dsDNA, one strand shown
# T2 sequence: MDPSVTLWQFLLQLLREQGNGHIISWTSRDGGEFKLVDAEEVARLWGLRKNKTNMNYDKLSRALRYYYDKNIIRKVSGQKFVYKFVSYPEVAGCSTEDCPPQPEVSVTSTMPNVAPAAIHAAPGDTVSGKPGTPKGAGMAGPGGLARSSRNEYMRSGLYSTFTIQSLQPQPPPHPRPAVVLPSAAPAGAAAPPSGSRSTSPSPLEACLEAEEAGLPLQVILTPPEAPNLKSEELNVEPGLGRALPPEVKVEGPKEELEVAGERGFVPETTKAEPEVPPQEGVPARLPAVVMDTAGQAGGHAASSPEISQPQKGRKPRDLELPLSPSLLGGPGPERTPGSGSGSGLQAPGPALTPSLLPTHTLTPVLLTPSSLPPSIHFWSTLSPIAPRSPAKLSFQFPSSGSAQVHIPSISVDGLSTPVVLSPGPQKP
# Method in brief: as §1
# GABPA = target: T3, GABPA (Homo sapiens, UniProt Q06546 1-454); details: protein: recombinant; tags: N-terminal GST; dsDNA, one strand shown
# T3 sequence: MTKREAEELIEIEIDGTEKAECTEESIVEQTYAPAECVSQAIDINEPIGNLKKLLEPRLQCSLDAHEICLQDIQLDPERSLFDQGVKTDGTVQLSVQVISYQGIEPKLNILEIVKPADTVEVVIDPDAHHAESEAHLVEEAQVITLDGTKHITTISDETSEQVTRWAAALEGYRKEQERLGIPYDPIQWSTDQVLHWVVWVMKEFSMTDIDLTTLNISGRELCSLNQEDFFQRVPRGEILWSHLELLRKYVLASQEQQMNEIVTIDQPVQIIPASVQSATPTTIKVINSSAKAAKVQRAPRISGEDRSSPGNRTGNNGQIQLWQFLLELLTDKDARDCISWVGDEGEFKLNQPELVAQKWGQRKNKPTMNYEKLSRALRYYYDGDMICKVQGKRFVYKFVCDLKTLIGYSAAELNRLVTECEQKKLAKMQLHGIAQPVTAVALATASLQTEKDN
# Method in brief: as §1
# ERG = target: T4, ERG (Homo sapiens, UniProt P11308 1-479); details: protein: recombinant; tags: N-terminal GST; dsDNA, one strand shown
# T4 sequence: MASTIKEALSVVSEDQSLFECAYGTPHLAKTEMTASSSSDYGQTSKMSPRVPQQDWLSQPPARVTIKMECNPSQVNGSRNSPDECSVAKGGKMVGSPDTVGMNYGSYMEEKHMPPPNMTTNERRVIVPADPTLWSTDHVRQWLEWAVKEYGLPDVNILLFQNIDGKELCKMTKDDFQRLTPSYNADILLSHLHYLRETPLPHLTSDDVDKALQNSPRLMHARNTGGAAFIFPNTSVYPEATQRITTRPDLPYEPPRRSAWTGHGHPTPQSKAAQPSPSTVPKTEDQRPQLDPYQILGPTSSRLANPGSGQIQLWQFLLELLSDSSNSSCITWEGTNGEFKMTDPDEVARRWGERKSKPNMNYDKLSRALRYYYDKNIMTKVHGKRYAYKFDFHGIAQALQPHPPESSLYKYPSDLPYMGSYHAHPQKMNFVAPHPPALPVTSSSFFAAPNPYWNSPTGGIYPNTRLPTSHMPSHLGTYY
# Method in brief: as §1
# ELF1 = ELF1 (Homo sapiens, UniProt P32519 1-619); details: protein: recombinant; tags: N-terminal GST; dsDNA, one strand shown
# Method in brief: as §1
# EHF = target: T5, EHF (Homo sapiens, UniProt Q9NZC4 1-300); details: protein: recombinant; tags: N-terminal GST; dsDNA, one strand shown
# T5 sequence: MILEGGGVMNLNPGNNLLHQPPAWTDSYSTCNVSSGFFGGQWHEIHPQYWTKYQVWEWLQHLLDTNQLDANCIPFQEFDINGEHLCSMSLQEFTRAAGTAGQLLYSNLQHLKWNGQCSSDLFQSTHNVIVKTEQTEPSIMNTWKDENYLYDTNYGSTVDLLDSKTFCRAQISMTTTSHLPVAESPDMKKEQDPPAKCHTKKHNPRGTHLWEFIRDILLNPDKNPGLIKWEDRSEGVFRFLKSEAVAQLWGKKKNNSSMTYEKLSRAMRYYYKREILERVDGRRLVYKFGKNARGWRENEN
# Method in brief: as §1
# SPI1 = SPI1 (Homo sapiens, UniProt P17947 1-270); details: protein: recombinant; tags: N-terminal GST; dsDNA, one strand shown
# Method in brief: as §1
# SPIB = SPIB (Homo sapiens, UniProt Q01892 1-262); details: protein: recombinant; tags: N-terminal GST; dsDNA, one strand shown
# Method in brief: as §1
# ELK3 = target: T6, ELK3 (Homo sapiens, UniProt P41970 1-407); details: protein: recombinant; tags: N-terminal GST; dsDNA, one strand shown
# T6 sequence: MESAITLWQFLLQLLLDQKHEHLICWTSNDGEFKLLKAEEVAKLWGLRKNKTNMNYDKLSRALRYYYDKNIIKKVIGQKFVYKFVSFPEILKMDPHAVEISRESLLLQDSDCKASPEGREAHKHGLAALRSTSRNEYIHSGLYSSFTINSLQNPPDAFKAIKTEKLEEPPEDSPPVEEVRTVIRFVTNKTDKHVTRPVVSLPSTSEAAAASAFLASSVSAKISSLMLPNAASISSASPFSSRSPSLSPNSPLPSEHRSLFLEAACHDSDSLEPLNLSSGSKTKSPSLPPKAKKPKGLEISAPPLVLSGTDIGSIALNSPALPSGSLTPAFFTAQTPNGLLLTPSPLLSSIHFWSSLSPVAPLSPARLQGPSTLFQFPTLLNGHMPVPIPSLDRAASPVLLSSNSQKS
# Method in brief: as §1
# FEV = target: T7, FEV (Homo sapiens, UniProt Q99581 1-238); details: protein: recombinant; tags: N-terminal GST; dsDNA, one strand shown
# T7 sequence: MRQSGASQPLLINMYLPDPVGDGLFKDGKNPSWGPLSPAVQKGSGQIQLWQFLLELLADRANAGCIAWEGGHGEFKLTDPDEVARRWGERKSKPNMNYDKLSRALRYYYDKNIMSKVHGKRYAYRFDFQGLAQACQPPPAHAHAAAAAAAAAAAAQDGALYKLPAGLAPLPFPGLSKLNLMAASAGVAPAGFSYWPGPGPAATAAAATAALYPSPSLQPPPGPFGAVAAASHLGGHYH
# Method in brief: as §1
# ETV5 = ETV5 (Homo sapiens, UniProt P41161 1-510); details: protein: recombinant; tags: N-terminal GST; dsDNA, one strand shown
# Method in brief: as §1
# HSF1 = HSF1 (Homo sapiens, UniProt Q00613 1-529); details: protein: recombinant; tags: N-terminal GST; chain copies: 3; dsDNA, one strand shown
# Method in brief: as §1
# SPIC = target: T8, SPIC (Homo sapiens, UniProt Q8N5J4 1-248); details: protein: recombinant; tags: N-terminal GST; dsDNA, one strand shown
# T8 sequence: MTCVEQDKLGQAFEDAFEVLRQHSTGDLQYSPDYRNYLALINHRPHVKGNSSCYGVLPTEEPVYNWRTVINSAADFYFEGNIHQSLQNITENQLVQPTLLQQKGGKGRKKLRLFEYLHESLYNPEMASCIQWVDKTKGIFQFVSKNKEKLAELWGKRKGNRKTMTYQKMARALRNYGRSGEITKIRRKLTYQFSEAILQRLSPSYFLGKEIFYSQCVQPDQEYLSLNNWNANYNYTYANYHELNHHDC
# Method in brief: as §1
# ELF4 = ELF4 (Homo sapiens, UniProt Q99607 1-663); details: protein: recombinant; tags: N-terminal GST; dsDNA, one strand shown
# Method in brief: as §1
# ELK4 = target: T9, ELK4 (Homo sapiens, UniProt P28324-2 1-405); details: protein: recombinant; tags: N-terminal GST; dsDNA, one strand shown
# T9 sequence: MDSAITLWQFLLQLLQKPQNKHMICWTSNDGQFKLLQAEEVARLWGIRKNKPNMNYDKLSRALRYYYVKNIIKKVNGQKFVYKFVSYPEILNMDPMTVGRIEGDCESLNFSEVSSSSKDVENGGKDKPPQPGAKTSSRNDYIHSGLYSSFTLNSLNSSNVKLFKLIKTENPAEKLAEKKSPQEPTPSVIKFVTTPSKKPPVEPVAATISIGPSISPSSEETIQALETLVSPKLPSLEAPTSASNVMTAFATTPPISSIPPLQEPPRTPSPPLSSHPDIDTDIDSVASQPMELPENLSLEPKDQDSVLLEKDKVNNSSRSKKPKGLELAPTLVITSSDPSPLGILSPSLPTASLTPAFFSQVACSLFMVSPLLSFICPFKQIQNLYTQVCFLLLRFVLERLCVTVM
# Method in brief: as §1
# ETV2 = target: T10, ETV2 (Homo sapiens, UniProt O00321 1-342); details: protein: recombinant; tags: N-terminal GST; dsDNA, one strand shown
# T10 sequence: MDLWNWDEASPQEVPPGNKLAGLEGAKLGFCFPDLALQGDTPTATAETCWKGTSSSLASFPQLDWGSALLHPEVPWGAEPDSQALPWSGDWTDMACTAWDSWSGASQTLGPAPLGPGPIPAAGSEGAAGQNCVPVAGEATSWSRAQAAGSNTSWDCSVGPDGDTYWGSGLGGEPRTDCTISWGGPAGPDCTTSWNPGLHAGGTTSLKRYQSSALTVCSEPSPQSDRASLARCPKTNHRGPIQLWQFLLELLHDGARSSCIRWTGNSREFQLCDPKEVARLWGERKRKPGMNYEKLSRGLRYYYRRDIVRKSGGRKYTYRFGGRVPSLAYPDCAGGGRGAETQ
# Method in brief: as §1
# ELF3 = target: T11, ELF3 (Homo sapiens, UniProt P78545 1-371); details: protein: recombinant; tags: N-terminal GST; dsDNA, one strand shown
# T11 sequence: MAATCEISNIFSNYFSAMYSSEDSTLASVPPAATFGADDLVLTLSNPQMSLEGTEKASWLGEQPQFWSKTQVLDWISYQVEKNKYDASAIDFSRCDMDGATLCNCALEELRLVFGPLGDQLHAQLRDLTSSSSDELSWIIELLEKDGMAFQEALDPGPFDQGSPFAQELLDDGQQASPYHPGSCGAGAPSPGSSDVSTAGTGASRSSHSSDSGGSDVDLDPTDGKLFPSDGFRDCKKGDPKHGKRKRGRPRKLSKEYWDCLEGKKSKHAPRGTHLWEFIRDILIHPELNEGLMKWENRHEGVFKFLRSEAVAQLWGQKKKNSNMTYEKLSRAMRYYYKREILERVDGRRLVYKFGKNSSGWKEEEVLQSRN
# Method in brief: as §1
# CRX = CRX (Homo sapiens, UniProt O43186 1-299); details: protein: recombinant; tags: N-terminal GST; dsDNA, one strand shown
# Method in brief: as §1
# ETV1 = ETV1 (Homo sapiens, UniProt P50549 1-477); details: protein: recombinant; tags: N-terminal GST; dsDNA, one strand shown
# Method in brief: as §1
# ETV5, sequence (P41161 whole entry): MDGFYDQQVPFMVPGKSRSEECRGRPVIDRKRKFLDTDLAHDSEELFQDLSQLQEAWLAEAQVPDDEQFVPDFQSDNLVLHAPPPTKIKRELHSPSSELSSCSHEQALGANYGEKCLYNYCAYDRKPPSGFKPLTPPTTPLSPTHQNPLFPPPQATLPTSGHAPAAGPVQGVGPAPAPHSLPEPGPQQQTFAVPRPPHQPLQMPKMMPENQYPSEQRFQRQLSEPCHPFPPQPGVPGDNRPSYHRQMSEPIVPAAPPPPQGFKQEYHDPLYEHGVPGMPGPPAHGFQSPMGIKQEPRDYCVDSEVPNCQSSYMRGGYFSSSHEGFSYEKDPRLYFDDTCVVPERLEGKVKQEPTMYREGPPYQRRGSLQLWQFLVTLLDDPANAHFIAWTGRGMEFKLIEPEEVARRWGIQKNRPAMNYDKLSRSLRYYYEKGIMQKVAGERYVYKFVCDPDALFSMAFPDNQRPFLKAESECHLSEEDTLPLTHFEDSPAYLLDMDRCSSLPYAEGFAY
# ELF4, sequence (Q99607 whole entry): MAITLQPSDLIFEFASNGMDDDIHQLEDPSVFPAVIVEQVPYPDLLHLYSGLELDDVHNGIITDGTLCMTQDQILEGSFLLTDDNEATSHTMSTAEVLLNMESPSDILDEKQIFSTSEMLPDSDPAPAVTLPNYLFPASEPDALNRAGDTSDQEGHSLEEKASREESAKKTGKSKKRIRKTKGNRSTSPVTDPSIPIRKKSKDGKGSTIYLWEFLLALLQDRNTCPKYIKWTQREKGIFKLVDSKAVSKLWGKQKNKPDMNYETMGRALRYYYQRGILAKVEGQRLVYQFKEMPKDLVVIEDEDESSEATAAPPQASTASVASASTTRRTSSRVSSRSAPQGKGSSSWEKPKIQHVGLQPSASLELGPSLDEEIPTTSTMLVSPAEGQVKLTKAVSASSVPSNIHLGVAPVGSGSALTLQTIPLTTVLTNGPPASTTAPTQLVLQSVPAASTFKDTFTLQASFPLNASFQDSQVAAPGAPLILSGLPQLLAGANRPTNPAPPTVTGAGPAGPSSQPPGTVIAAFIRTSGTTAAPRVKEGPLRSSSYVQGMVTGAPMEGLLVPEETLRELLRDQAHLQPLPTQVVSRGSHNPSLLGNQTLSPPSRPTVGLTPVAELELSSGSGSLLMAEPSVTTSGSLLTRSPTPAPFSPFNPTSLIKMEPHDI
# ETV1, sequence (P50549 whole entry): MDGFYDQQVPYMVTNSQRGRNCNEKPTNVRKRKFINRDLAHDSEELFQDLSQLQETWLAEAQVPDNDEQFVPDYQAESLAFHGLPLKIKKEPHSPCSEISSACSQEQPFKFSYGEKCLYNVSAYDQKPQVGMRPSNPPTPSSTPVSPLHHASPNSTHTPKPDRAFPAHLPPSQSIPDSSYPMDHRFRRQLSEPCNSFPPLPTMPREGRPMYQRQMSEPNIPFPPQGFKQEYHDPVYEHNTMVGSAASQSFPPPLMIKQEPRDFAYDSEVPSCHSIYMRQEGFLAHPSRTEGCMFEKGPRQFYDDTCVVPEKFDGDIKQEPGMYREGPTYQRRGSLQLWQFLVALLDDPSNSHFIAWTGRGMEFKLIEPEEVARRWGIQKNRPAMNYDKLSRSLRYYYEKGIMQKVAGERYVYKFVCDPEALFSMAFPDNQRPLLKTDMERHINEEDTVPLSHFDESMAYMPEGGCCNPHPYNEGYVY
# CRX, sequence (O43186 whole entry): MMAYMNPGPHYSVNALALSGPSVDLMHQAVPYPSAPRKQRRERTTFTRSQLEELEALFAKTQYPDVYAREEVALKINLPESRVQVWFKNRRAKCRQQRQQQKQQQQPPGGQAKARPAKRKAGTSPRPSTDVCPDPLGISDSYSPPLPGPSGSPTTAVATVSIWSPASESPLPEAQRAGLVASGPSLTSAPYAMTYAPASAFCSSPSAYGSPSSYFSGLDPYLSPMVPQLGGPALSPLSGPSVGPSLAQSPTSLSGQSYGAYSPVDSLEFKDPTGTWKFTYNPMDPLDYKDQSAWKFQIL
# ELF1, sequence (P32519 whole entry): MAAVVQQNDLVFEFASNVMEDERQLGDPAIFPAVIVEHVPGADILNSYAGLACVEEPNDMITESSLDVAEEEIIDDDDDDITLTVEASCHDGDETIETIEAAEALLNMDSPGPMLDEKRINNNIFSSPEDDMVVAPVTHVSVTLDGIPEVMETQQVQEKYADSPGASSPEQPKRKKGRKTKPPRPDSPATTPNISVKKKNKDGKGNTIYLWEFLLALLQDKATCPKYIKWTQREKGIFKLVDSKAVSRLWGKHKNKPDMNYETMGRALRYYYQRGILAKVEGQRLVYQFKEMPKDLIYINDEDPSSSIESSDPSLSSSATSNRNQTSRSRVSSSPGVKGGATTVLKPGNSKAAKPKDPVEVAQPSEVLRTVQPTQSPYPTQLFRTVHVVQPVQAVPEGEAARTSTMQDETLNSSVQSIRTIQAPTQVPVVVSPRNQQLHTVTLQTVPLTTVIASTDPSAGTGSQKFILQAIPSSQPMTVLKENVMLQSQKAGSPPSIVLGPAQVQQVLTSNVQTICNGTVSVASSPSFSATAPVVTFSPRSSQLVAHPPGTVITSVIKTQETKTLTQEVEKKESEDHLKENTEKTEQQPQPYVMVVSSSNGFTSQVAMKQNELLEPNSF
# HSF1, sequence (Q00613 whole entry): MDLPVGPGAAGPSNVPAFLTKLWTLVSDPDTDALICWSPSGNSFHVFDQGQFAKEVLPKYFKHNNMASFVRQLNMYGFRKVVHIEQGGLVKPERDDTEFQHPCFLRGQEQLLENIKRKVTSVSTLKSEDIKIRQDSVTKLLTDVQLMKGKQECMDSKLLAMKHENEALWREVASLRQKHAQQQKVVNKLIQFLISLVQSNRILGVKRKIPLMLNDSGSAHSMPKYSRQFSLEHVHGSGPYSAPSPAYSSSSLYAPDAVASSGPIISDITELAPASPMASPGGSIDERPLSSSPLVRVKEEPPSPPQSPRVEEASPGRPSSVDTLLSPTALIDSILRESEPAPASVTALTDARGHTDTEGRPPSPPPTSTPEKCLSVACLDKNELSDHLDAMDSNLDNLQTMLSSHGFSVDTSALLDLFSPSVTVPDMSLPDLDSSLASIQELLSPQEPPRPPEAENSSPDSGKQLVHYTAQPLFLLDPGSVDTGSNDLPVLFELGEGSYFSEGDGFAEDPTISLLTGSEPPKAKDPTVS
# SPIB, sequence (Q01892 whole entry): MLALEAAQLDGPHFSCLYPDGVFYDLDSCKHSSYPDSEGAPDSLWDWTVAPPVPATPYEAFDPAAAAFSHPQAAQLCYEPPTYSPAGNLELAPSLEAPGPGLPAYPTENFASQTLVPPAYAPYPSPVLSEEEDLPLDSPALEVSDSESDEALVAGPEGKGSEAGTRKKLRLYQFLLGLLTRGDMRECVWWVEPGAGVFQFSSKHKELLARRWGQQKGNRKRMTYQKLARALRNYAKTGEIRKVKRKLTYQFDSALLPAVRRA
sequence,measurement,setting,value
CGTACT,binding signal,FLI1,"1.2 fold enrichment (6-mer frequency, TF over GST control)"
same,binding signal,ELK1,"1.17 fold enrichment (6-mer frequency, TF over GST control)"
same,binding signal,GABPA,"1.19 fold enrichment (6-mer frequency, TF over GST control)"
same,binding signal,ERG,"1.16 fold enrichment (6-mer frequency, TF over GST control)"
same,binding signal,ELF1,"1.27 fold enrichment (6-mer frequency, TF over GST control)"
same,binding signal,EHF,"1.18 fold enrichment (6-mer frequency, TF over GST control)"
same,binding signal,SPI1,"1.11 fold enrichment (6-mer frequency, TF over GST control)"
same,binding signal,SPIB,"1.12 fold enrichment (6-mer frequency, TF over GST control)"
same,binding signal,ELK3,"1.26 fold enrichment (6-mer frequency, TF over GST control)"
same,binding signal,FEV,"1.17 fold enrichment (6-mer frequency, TF over GST control)"
same,binding signal,ETV5,"1.22 fold enrichment (6-mer frequency, TF over GST control)"
same,binding signal,HSF1,"1.05 fold enrichment (6-mer frequency, TF over GST control)"
same,binding signal,SPIC,"1.12 fold enrichment (6-mer frequency, TF over GST control)"
same,binding signal,ELF4,"1.25 fold enrichment (6-mer frequency, TF over GST control)"
same,binding signal,ELK4,"1.22 fold enrichment (6-mer frequency, TF over GST control)"
same,binding signal,ETV2,"1.35 fold enrichment (6-mer frequency, TF over GST control)"
same,binding signal,ELF3,"1.15 fold enrichment (6-mer frequency, TF over GST control)"
same,binding signal,CRX,"1.07 fold enrichment (6-mer frequency, TF over GST control)"
same,binding signal,ETV1,"1.34 fold enrichment (6-mer frequency, TF over GST control)"
